# Data reported in PubChem BioAssay AID1224864 (Chung Lab, Department of Pediatrics, Emory University, 2016).
# About 20 (1%) of roughly 2,000 compounds were called active. The rule behind the calls is not given here. What follows is part of a selection rich in actives, with near analogues and random picks from the rest. Residues, ends and D or L forms follow the SMILES beside them.
# Target: Cystic fibrosis transmembrane conductance regulator (Homo sapiens) (UniProt P13569)
# Assay: F508del-CFTR plasma membrane relocalization enhancers – imaging, HeLa, high-content microscopy, immunofluorescence, primary screen (AID 1224864);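 note: HeLa cells stably expressing F508del-CFTR stained with 3G11 antibody against NBD1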;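 for plasma membrane CFTR intensity: mean immunofluorescence in a thin cell-margin band taken as plasma membrane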
# Settings: PM immunofluorescence imaging, 24 h, at 10 µM, stronger effect = higher value, relative to vehicle wells set at 100; total CFTR intensity: measured here: total cellular F508del-CFTR signal
# Chain of Cystic fibrosis transmembrane conductance regulator (Homo sapiens) (P13569 whole entry, looked up, stated change not applied): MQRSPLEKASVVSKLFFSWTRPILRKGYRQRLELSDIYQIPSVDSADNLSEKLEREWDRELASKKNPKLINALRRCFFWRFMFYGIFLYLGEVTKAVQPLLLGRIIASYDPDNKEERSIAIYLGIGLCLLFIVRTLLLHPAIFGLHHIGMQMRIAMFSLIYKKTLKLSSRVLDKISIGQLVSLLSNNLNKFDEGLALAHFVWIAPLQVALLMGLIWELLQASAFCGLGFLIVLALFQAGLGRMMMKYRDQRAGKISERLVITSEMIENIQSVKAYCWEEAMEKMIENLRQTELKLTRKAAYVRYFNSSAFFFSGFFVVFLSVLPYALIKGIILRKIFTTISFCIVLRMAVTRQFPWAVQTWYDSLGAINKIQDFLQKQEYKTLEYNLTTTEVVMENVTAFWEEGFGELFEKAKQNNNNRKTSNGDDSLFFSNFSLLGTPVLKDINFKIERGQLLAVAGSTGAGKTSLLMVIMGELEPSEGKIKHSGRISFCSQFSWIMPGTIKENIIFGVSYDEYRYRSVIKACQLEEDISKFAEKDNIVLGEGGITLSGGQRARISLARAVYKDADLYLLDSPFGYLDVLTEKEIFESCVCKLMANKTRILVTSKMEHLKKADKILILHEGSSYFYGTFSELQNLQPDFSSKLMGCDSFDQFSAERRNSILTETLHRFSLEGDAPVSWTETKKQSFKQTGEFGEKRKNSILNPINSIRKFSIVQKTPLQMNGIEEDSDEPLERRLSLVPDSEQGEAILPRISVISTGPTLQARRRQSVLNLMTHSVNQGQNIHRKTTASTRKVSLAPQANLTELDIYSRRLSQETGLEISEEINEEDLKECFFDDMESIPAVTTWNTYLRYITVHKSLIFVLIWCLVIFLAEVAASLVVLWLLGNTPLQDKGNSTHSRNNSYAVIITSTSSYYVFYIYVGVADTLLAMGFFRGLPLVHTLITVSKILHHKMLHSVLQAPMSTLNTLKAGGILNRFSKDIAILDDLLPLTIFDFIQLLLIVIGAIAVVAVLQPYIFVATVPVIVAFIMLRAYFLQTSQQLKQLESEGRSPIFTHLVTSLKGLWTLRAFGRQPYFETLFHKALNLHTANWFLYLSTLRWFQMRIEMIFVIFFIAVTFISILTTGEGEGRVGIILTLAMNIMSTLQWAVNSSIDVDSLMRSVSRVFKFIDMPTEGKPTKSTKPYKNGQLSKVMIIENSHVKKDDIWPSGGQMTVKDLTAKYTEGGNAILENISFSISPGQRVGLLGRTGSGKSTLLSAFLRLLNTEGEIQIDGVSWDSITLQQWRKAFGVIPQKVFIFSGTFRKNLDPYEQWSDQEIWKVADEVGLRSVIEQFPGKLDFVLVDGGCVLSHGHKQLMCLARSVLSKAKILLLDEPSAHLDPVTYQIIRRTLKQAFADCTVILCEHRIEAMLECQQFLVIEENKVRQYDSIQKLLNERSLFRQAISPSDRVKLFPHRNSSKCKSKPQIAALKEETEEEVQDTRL
SMILES,plasma membrane CFTR intensity,total CFTR intensity [%]
CC(C)NC[C@@H](O)c1ccc(O)c(O)c1,100% (inactive),111
Cc1csc(N)n1,86% (inactive),87
CC1(C)C(=O)OC(c2cccs2)C2(CCCCC2)C1=O (stereo not drawn),102% (inactive),110
CC(C)CC(=O)N(Cc1ccc(F)cc1)C1CCS(=O)(=O)C1 (stereo not drawn),96% (inactive),98
CCN1C(=O)C(CC(=O)Nc2ccc(F)cc2)N(Cc2ccc3c(c2)OCO3)C1=S (stereo not drawn),81% (inactive),81
CC(C)CN1CCN(Cc2cccn2-c2ccccn2)CC1CCO (stereo not drawn),88% (inactive),88
CCc1cc(=O)oc2cc(OCC=C(C)C)ccc12,95% (inactive),98
CNC[C@H](O)c1ccc(O)c(O)c1,101% (active),120
Fc1ccc(C(c2ccc(F)cc2)N2CCN(C/C=C/c3ccccc3)CC2)cc1,99% (inactive),120
CC(C)=CCC/C(C)=C/CC/C(C)=N/O,84% (inactive),87
O=C(N/N=C\c1cc([N+](=O)[O-])ccc1N1CCOCC1)c1ccccn1,79% (inactive),75
CCn1c(C)cc2c(c1=O)C(c1ccccc1)C(C(=O)OC)=C(N)O2 (stereo not drawn),90% (inactive),94
O=c1[nH]c(Cc2ccccc2)nc2c1oc1ccccc12,78% (inactive),79
Cn1cc(CN2CCC(C(=O)N3CCCCC3)CC2)c(-c2ccccc2F)n1,79% (inactive),72
Fc1ccccc1CNCCC(Cc1ccccc1)c1ccc2c(c1)OCO2 (stereo not drawn),171% (inactive),228
CCOc1ccc(C(=O)NC(C)C2COc3ccccc3O2)cc1 (stereo not drawn),82% (inactive),80
CCOCc1cc(C)[nH]c(=O)c1C#N,80% (inactive),83
COC1CCCCC1Nc1ccc(C)c(C)c1 (stereo not drawn),80% (inactive),82
O=C(NC(Nc1ccccn1)C(Cl)(Cl)Cl)c1ccccc1 (stereo not drawn),84% (inactive),85
S=C(NCc1ccccc1)NCc1cccc(CNC(=S)NCc2ccccc2)c1,79% (inactive),81
O=C1CN(O)C=C2N=c3ccccc3=C2N1c1ccc([N+](=O)[O-])cc1,72% (inactive),74
Cc1ncc(CN2CCC(CO)(CCc3ccccc3)CC2)s1,75% (inactive),75

SMILES,plasma membrane CFTR intensity,total CFTR intensity [%]
C#C[C@]1(O)CC[C@H]2[C@@H]3CCc4cc(OC5CCCC5)ccc4[C@H]3CC[C@@]21C,41% (inactive),30
COC1CCN(C(=O)c2ccc(OC3CCN(Cc4ccccn4)CC3)cc2)CC1,81% (inactive),75
O=C1CC(c2ccc(OCCCCCOc3ccc(C4CC(=O)NC4=O)cc3)cc2)C(=O)N1 (stereo not drawn),96% (inactive),95
CCN(CC)CCOC(=O)C1(C2CCCCC2)CCCCC1,120% (active),123
Cc1cc(C)cc(Nc2nc3c([nH]2)c(=O)n(C)c(=O)n3C)c1,98% (inactive),95
C=CCC1(Cl)C(=O)C(Cl)=C(N2CCOCC2)C1(OC)OC (stereo not drawn),77% (inactive),77
CC(=O)NC(CC(C)C)C(=O)NC(Cc1ccccc1)C(N)=O (stereo not drawn) (Ac-Leu-Phe-NH2; configuration not given here),91% (inactive),94
O=C(CCC1CCCN(C(=O)c2ccsc2)C1)NCc1ccc(F)c(F)c1 (stereo not drawn),81% (inactive),83
C=C(C)COc1ccc(-c2nc(N)ncc2-c2ccc(OC)cc2)c(O)c1,82% (inactive),81
CC(=O)c1c(N)nc2n(c1=O)CCCCC2,80% (inactive),78
C=CCNc1nc2c(c(=O)n(C)c(=O)n2C)n1CC(=C)C,82% (inactive),80
CCc1cccc2c1NC1(CCCC1)CC2C (stereo not drawn),74% (inactive),89
CC1(C)Cc2ccccc2-c2n[nH]c(=S)n21,93% (inactive),97
CC(C)COC(=O)C1C(=O)CC(C)(O)C(C(=O)OCC(C)C)C1c1cccnc1 (stereo not drawn),93% (inactive),100
NCc1ccccc1COc1ccccc1,81% (inactive),83
Cc1ccc2occ(C(=O)c3ccco3)c(=O)c2c1,86% (inactive),90
Cc1ccc(-c2nn(-c3cccc(F)c3)cc2CN2CCN(c3ccccn3)CC2)o1,69% (inactive),69
CN/C(=C/[N+](=O)[O-])NCCSCc1ccc(CN(C)C)o1,88% (inactive),83
O=C(O)c1ccc(OCCn2ccnc2)cc1,77% (inactive),82
COC(=O)c1cc(-c2ccc(C)o2)nc2ccccc12,96% (inactive),99
CCOC(=O)/C=C1\NC(C)(C)Cc2cc(OC)c(OC)cc21,86% (inactive),89
COc1ccc2cc(C3(C)NC(=O)NC3=O)ccc2c1 (stereo not drawn),89% (inactive),88
